Screens: PubChem, The Scripps Research Institute Molecular Screening Center
proKLK7 act = activates the human kallikrein-7 zymogen. P49862. purified proKLK7, EDANS-DABCYL substrate fluorescence; 100% is mature enzyme control, 0% vehicle. activation, % at 7 µM. 0.9% of 370,000 active. AID 652039;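 active means activation above the mean of all tested compounds plus 3 SD, computed per campaign excluding outliers beyond control limits, cut at about 13% in these data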
PLCb3 inh = PLC-beta3 (human) inhibition, primary screen; Q01970; Purified PLC-beta3, fluorogenic substrate, fluorescence; inhibition, % at 12.2 µM; 0.18% of 370,000 active; in the data active means inhibition above about 11%
ADAM10 inh = inhibits human ADAM10; O14672; recombinant ADAM10, EDANS/DABCYL FRET peptide cleavage, 3 h; inhibition, % at 7 µM; 0.62% of 370,000 active; AID 720582;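 active means inhibition above a per-campaign cutoff equal to the mean of compounds falling between control-based bounds plus 3 SD, cut at about 20% in these data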
PLC-gamma1 inh = PLC-gamma1 (human) inhibition, primary screen. purified PLC-gamma1, fluorogenic substrate, fluorescence. AID 720700. 0.84% of 370,000 active. P19174. inhibition, % at 12.2 µM; in the data active means inhibition above about 9.5%
ADAM17 inh = ADAM17 inhibition, QFRET primary screen. P78536. recombinant ADAM17, EDANS/DABCYL FRET peptide cleavage. inhibition, % at 6.95 µM. 0.83% of 370,000 active. AID 720648;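 active means inhibition above the mean of compounds lying between control limits plus 3 SD, set per campaign, cut at about 8.5% in these data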
HGIII-sPLA2 inh = Inhibits HGIII-sPLA2 liposome hydrolysis, primary screen | Q9NZ20 | QFRET BODIPY PC-A2 liposome hydrolysis, fluorescence | inhibition, % at 12.2 µM | AID 743126 | 0.56% of 370,000 active;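 active means inhibition above mean plus 3 SD of compounds lying within the high and low control bounds, cut at about 19% in these data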
Target sequence (Q9NZ20 whole entry, looked up): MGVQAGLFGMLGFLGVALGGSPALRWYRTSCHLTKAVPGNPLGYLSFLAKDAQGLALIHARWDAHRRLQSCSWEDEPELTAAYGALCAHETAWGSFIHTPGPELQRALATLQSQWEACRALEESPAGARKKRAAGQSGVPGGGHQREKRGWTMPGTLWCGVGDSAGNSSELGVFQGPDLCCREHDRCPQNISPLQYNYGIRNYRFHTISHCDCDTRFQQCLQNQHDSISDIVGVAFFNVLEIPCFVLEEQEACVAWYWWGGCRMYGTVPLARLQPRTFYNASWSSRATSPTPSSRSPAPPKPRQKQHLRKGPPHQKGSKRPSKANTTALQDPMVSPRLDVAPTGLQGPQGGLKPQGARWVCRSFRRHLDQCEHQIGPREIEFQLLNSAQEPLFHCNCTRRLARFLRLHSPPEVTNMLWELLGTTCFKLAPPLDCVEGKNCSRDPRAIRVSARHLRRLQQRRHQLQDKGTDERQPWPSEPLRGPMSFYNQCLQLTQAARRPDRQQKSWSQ
KLK7 act conf = confirmation of human kallikrein-7 zymogen activators | shares compounds with proKLK7 act | purified proKLK7, EDANS-DABCYL substrate fluorescence; scaled: vehicle 0, mature enzyme 100 | activation, % at 7 µM | 68% of 3,200 active | AID 686949;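 active means activation, as change over the incubation, above the mean of all tested compounds plus 3 SD, cut at about 13% in these data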
EDANS interfere = optically interferes with EDANS-DABCYL signal, flagging KLK7 hits. shares compounds with proKLK7 act. EDANS-DABCYL substrate fluorescence interference, no enzyme, 4 h; solvent 0%, active enzyme control 100%. activation, % at 7 µM. 80% of 3,200 active. AID 686952;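 active means activation above the all-compound mean plus 3 SD, ignoring values outside control-based bounds, cut at about 4.8% in these data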;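 further: value is the 4 h activation minus the activation read at time zero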
K7 EDANS ctr = counter-screen for kallikrein-7 activators: EDANS-DABCYL interference, dose response | shares compounds with proKLK7 act | EDANS-DABCYL peptide fluorescence interference, no enzyme | EC50, µM | 20% of 250 active | AID 720493;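 active means compounds that raise the fluorescence signal in this interference counterscreen, with EC50 at or below 10 µM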;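 further: intact quenched peptide substrate alone read at 355 nm excitation and 520 nm emission; signal is fluorescence gain from T0 to T4 after four hours at room temperature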
Numbers stand for hits; n = inactive; x = no result shown. A selection: hits, their analogues and other compounds. The true share with any hit is near 3.4%.

SMILES	proKLK7 act	PLCb3 inh	ADAM10 inh	PLC-gamma1 inh	ADAM17 inh	HGIII-sPLA2 inh	KLK7 act conf	EDANS interfere	others
C[C@@H]1C(c2ccc(F)cc2)=NN(c2ccccc2)[C@H]1C(=O)N1CCOC1=O	21	n	n	n	n	n	13	24
NC(=S)N=Nc1c(O)n(CC(=O)Nc2ccccc2)c2ccccc12	n	n	n	n	n	n	x	x
CC1CCN(c2ccc(C(=O)O)cc2NS(=O)(=O)c2ccccc2)CC1	n	n	n	n	n	n	x	x
CN1CCN(c2ccc3c(c2)Oc2ccccc2CN(Cc2cn(Cc4ccc(F)cc4)nn2)S3(=O)=O)CC1	n	n	n	n	n	n	x	x
COC(=O)C1=CN(C)C=C(C(=O)OC)C1c1ccsc1	33.3	n	n	n	n	n	15.9	23.8
COc1cccc2c(=S)c(CCC(C)=O)c(C)[nH]c12	21	n	n	n	n	n	22	24
C=CCNc1sc(C(=O)c2ccc(C)cc2)c(N)c1C#N	186	n	n	n	n	n	22	15	K7 EDANS ctr=n
COc1ccc(C(=O)Nc2ccc(NC(=O)c3ccco3)c(Cl)c2)cc1OC	16	n	n	n	n	n	n	n
COc1ccc(C2C(C(=O)N3CCOCC3)=C(C)NC3=C2C(=O)CC(C)(C)C3)c(OC)c1 (stereo not given)	18	n	n	n	n	n	31	20	K7 EDANS ctr=n
CCOc1ccc(CCNC(=O)c2cc(-c3ccccc3)c(N3CCOCC3)s2)cc1OC	n	n	n	n	n	n	x	x
COC(=O)[C@@]12CCCCC=C1N(CCc1ccc(Cl)cc1)C(=O)[C@H]2CC(=O)NCc1cccc2ccccc12	n	n	n	n	n	n	x	x
CCC(NC(=O)OC(C)(C)C)C(=O)Oc1ccc2c3c(c(=O)oc2c1)CCC3 (stereo not given)	107	n	n	n	n	n	664	670
CC(C)NC(=O)N(C)C[C@@H]1OCCCC[C@@H](C)Oc2ccc(NC(=O)Nc3ccc(F)cc3)cc2C(=O)N([C@H](C)CO)C[C@@H]1C	n	n	n	n	n	n	x	x
Cc1ccc(Cl)cc1N(CC(=O)Nc1cccc(N(C)S(C)(=O)=O)c1)S(C)(=O)=O	n	n	n	n	n	n	x	x
COCC(=O)Nc1nc(-c2ccc([N+](=O)[O-])cc2)cs1	109	n	n	n	n	n	n	n
COc1ccc(NC(=O)N(C)[C@H]2C[C@H]3c4[nH]c5c(-c6ccccc6)cccc5c4CCN3C(=O)[C@H]2[C@H](C)O)cc1	n	n	n	n	n	n	x	x
O=C(COC(=O)c1cc(Cl)ccc1O)NNC(=O)c1ccc([N+](=O)[O-])cc1	99	n	n	n	n	n	160	155
NS(=O)(=O)c1ccc(NC(=O)CSc2nc3ccccc3c(=O)n2-c2ccc(Br)cc2)cc1	n	n	n	n	n	n	x	x
CSc1ccc(-c2cccc3nncn23)cc1	21	n	n	n	n	n	26	25
CC(c1ccccc1)N1CC[C@H]2C=CC[C@@H](C(=O)Nc3ccc(F)c(F)c3)[C@H]2C1=O (stereo not given in full)	x	n	n	n	n	n	x	x
COC(=O)[C@H](CC(C)C)N(CCCc1cn(Cc2ccc(C)cc2)nn1)S(=O)(=O)c1ccc(F)cc1Br	n	n	n	n	n	n	x	x
COC(=O)C1CN(C2CCCC2)CCS(=O)(=O)N1Cc1cn(Cc2ccc(C)cc2)nn1 (stereo not given)	n	n	n	n	n	n	x	x
CCOC(=O)CC(=O)CSc1nc(C)cc(-c2cccnc2)c1C#N	35.3	n	n	n	n	n	97.8	71.8	K7 EDANS ctr=5.51
CCCCc1cc(=O)oc2cc(O)cc(O)c12	78	n	n	n	n	n	70	70
CCc1cc2c(=O)oc(-c3ccc(F)cc3)nc2s1	n	n	n	n	n	n	x	x
SMILES	proKLK7 act	PLCb3 inh	ADAM10 inh	PLC-gamma1 inh	ADAM17 inh	HGIII-sPLA2 inh	KLK7 act conf	EDANS interfere	others
CCC1(O)C(=O)OCc2c1cc1n(c2=O)Cc2cc3c(N)cccc3nc2-1 (stereo not given)	23	n	n	n	n	n	64	67
Nc1cccc(-c2cccc3nncn23)c1	29	n	n	n	n	n	n	n
CC(C)CNC(=O)C1CSCCS(=O)(=O)N1Cc1ccc(F)cc1 (stereo not given)	n	n	n	n	n	n	x	x
CC1(C)CC(=O)c2cc(OCC(=O)NCCN3CCCc4ccccc43)ccc2O1	18	n	n	n	n	n	43	39
COc1ccc(-c2cc(=O)c3cc(O)ccc3o2)cc1	n	n	n	n	n	n	x	x
COc1ccc(-c2cc(-c3ccccc3)n3ncnc3n2)cc1	30	n	n	n	n	n	25	n
O=C(Nc1ccc2c(c1)C(=O)NC2=O)c1ccc(S(=O)(=O)N2CCCC2)cc1	86.4	n	n	n	n	n	89.5	39.5	K7 EDANS ctr=8.5
COc1ccc(-c2coc3c(CN4CCCCC4C)c(O)ccc3c2=O)cc1 (stereo not given)	46	n	n	n	n	n	69	58
CN1CCN(C(=O)CN(CCc2ccccc2)S(C)(=O)=O)CC1	n	n	n	n	n	n	x	x
O=c1oc(-c2ccccc2[N+](=O)[O-])nc2ccccc12	n	n	n	n	n	n	x	x
COc1ccc2c(OC)c3ccoc3nc2c1OC	26.8	n	n	n	n	n	31.2	62.0
COc1ccccc1N1CCN(S(=O)(=O)c2ccc([N+](=O)[O-])cc2)CC1	n	n	n	n	n	n	x	x
O=C(CSc1nccc(=O)[nH]1)NC1CCCCCC1	61	n	n	n	n	n	n	n
CNc1cncc(-c2ccccc2CO)n1	26	n	n	n	n	n	n	15
COC(=O)Cn1c(SCc2ccccc2)nc2ccccc21	n	n	n	n	n	n	x	x
COc1ccc2cc(C3=CCCCC3)ncc2c1	19.4	n	n	n	n	n	n	5.3
Cc1ccc(/C=N/NC(=O)CSc2nnc(-c3ccc(Cl)cc3)n2-c2ccc(Cl)cc2)o1	n	n	n	n	n	n	x	x
Cc1c(C)c2cc(Cl)c(O)c(CN3CCCC(C)C3)c2oc1=O (stereo not given)	42	n	n	n	n	n	69	73
CNc1cncc(-c2cccc(OC)c2F)n1	37	n	n	n	n	n	35	53
CCOC(=O)[C@@]12CCCC3=C1N(CCC3)C(=O)[C@H]2CC(=O)NCc1cccc(C(F)(F)F)c1	n	n	n	n	n	n	x	x
CC(C)N1CCCCC(NC(=O)c2c(F)cccc2F)C1=O (stereo not given)	n	n	n	n	n	n	x	x
O=C(Nc1ccc(NC(=O)c2ccco2)c(Cl)c1)c1ccccc1	n	n	n	n	n	n	x	x
